Each structure is given as a SMILES string. The source made the active and inactive calls.

The text below walks through data of PubChem BioAssay.

Assay [1] can be described thus: small molecules captured by biotinylated probe aFSTL3 – biochemical, small-molecule microarray, fluorescence 635/667, stem cell growth factor project, primary screen (AID 1064).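 Also: measures binding of the biotinylated anti-FSTL3 antibody to printed compounds.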 To be noted: higher = more signal.
A short description of assay [2]: binders from COS7 lysate, DM2A8 probe, primary screen, torsin A project, cell lysate, small-molecule microarray, fluorescence 635/667 (AID 1065). To be noted: higher = more signal, COS7 lysate expressing mutant human TOR1A.
Assay [3] is described as follows: small molecules captured by biotinylated probe aFGF2 – biochemical, small-molecule microarray, fluorescence 635/667, stem cell growth factor project, primary screen (AID 1067).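 Also: measures binding of biotinylated aFGF2 protein to printed compounds on slides; z-score merges feature fluorescence and signal-to-noise across triplicate slides.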 Conditions: higher = more signal.
The nature of assay [4]: small molecules captured by biotinylated probe aFGF10 – biochemical, small-molecule microarray, fluorescence 635/667, stem cell growth factor project, primary screen (AID 1071).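 Also: score merges 667 nm spot intensity and signal to noise from triplicate slides.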 To be noted: higher = more signal.
Assay [5] deals with Neurogenic locus notch homolog protein 2 (Homo sapiens) (UniProt Q04721). The experiment in a line: small molecules binding Notch2 protein – biochemical, small-molecule microarray, 635 nm fluorescence, stem cell growth factors, primary screen (AID 1073). To be noted: higher = more signal.
Assay [6] concerns the target Pro-neuregulin-1, membrane-bound isoform (Homo sapiens) (UniProt Q02297). Description: small molecules binding neuregulin-1 protein – biochemical, small-molecule microarray, fluorescence 635/667, psychiatric disease protein project, primary screen (AID 1075).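 Also: score combines 667 nm spot fluorescence with signal to noise.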 To be noted: NRG1 binding, 635 nm fluorescence, higher = more signal.
Assay [7] has as its system Neuregulin-1 EGF-like domain. The experiment in a line: small molecules binding NRG1 EGF domain – biochemical, small-molecule microarray, 635 nm fluorescence, primary screen (AID 1081).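 Also: binding of the protein to compounds printed on small-molecule microarray slides.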 Conditions: higher = more signal.
Assay [8] is described as follows: FRG1 expression reporter modulators in myotubes – cell-based, C2C12 myotubes, firefly/Renilla luciferase, luminescence, FRG1 inhibition for FSHD, primary screen (AID 1084). To be noted: FRG1 promoter luciferase, higher = more signal, called active from +8 up or from −8 down.
A short description of assay [9]: small molecules captured by biotinylated probe aFST – biochemical, small-molecule microarray, fluorescence 635/667, stem cell growth factor project, primary screen (AID 1086).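 Also: score merges 667 nm fluorescence with signal-to-noise of each printed compound spot.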 To be noted: higher = more signal.
Assay [10] can be described thus: binders of probe aHhip on microarray, primary screen, stem cell growth factor project, biochemical, small-molecule microarray, fluorescence 635/667 (AID 1087).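 Also: score merges spot fluorescence at 667nm with spot signal to noise ratio.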 Conditions: higher = more signal.
In assay [11] the test system is PRMT1 (protein arginine N-methyltransferase 1). Description: small molecules binding arginine methyltransferase PRMT1 – biochemical, small-molecule microarray, 635 nm fluorescence, primary screen (AID 1088).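 Also: binding of Prmt1 protein to compounds spotted on small-molecule microarray slides.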 To be noted: higher = more signal.
Assay [12] is described as follows: growth effects on S. cerevisiae YJM789 – YJM789 clinical isolate, OD600, 24 h, basal, primary screen (AID 1089).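 Also: growth of clinical yeast isolate S. cerevisiae YJM 789 seeded 1000 cells per well; test concentration not given here.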 Conditions: higher = more signal, called active from +8 up or from −8 down.
Assay [13] is described as follows: S. pombe growth modifiers, basal conditions – strain 972, OD600, 24 h, no modulator, primary screen (AID 1090).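 Also: basal condition with compound alone and no growth modifier present; test concentration not given here.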 To be noted: S. pombe 972 growth, higher = more signal, called active from +8 up or from −8 down.
Assay [14] in a line: budding yeast growth modifiers under rapamycin – strain BY4716, OD600, 96 h, primary screen (AID 1091). Also: test concentration not given here. Conditions: S. cerevisiae BY4716 + rapamycin, higher = more signal, called active from +8 up or from −8 down.
Assay [15] has as its target Torsin-1A-interacting protein 2 (Homo sapiens) (UniProt Q8NFQ8). Description: small molecules binding lysate-expressed LULL1 – cell lysate, human LULL1 lysate, 635/667 nm fluorescence, primary screen (AID 1092).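 Also: probe is lysate of COS7 cells overexpressing human LULL1; score merges per-feature 667 nm fluorescence with signal-to-noise.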 Conditions: small-molecule microarray, hLULL1 lysate binding, 635 nm fluorescence; higher = more signal.
Assay [16] is described as follows: optical density change of DRC41 E. coli – strain DRC41, OD650, 24 h, E. coli filamentation project, primary screen (AID 1093).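 Also: MC1000 strain lacking acrAB efflux and sulA so SOS filamentation is blocked; test concentration not given here.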 To be noted: E. coli DRC41 growth, higher = more signal, called active from +8 up or from −8 down.
Assay [17] is described as follows: probe aLefty2 binding to arrayed compounds – biochemical, biotinylated probe, 635/667 nm fluorescence, primary screen (AID 1094).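 Also: score merges spot fluorescence near 667 nm with spot signal-to-noise ratio.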 Conditions: small-molecule microarray, higher = more signal.
The subject of assay [18] is Noggin (protein binding on small-molecule microarray). The experiment in a line: small molecules binding Noggin protein – biochemical, 635/667 nm fluorescence, primary screen (AID 1095).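 Also: score merges 667 nm feature fluorescence with signal to noise over triplicate slides.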 To be noted: 635 nm fluorescence, higher = more signal.
Assay [19] deals with Neurogenic locus notch homolog protein 3 (Homo sapiens) (UniProt Q9UM47). The experiment in a line: small molecules binding NOTCH3 protein – biochemical, 635/667 nm fluorescence, primary screen (AID 1096). Conditions: small-molecule microarray, 635 nm fluorescence, higher = more signal.
Assay [20] can be described thus: probe aEGFR binding to arrayed compounds – biochemical, biotinylated probe, 635/667 nm fluorescence, primary screen (AID 1097).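 Also: probe is a biotinylated anti-EGFR antibody binding compounds printed on slides; score combines fluorescence near 667 nm and signal to noise of each spot.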 To be noted: small-molecule microarray, higher = more signal.

Chain of Torsin-1A-interacting protein 2 (Homo sapiens) (Q8NFQ8 whole entry, looked up): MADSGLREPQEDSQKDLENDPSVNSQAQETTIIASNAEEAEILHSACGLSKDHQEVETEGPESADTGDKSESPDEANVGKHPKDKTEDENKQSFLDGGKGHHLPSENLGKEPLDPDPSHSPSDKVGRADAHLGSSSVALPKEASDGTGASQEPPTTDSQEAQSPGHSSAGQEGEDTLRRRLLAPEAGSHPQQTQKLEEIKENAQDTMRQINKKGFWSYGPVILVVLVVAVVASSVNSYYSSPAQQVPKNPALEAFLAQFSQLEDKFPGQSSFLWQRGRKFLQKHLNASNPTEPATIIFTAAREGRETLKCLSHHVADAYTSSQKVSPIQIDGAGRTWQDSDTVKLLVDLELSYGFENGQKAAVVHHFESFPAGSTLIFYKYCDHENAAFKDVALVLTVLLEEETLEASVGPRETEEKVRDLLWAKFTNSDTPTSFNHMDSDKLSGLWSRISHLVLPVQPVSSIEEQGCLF
Chain of Neurogenic locus notch homolog protein 2 (Homo sapiens) (Q04721 whole entry, looked up, canonical isoform): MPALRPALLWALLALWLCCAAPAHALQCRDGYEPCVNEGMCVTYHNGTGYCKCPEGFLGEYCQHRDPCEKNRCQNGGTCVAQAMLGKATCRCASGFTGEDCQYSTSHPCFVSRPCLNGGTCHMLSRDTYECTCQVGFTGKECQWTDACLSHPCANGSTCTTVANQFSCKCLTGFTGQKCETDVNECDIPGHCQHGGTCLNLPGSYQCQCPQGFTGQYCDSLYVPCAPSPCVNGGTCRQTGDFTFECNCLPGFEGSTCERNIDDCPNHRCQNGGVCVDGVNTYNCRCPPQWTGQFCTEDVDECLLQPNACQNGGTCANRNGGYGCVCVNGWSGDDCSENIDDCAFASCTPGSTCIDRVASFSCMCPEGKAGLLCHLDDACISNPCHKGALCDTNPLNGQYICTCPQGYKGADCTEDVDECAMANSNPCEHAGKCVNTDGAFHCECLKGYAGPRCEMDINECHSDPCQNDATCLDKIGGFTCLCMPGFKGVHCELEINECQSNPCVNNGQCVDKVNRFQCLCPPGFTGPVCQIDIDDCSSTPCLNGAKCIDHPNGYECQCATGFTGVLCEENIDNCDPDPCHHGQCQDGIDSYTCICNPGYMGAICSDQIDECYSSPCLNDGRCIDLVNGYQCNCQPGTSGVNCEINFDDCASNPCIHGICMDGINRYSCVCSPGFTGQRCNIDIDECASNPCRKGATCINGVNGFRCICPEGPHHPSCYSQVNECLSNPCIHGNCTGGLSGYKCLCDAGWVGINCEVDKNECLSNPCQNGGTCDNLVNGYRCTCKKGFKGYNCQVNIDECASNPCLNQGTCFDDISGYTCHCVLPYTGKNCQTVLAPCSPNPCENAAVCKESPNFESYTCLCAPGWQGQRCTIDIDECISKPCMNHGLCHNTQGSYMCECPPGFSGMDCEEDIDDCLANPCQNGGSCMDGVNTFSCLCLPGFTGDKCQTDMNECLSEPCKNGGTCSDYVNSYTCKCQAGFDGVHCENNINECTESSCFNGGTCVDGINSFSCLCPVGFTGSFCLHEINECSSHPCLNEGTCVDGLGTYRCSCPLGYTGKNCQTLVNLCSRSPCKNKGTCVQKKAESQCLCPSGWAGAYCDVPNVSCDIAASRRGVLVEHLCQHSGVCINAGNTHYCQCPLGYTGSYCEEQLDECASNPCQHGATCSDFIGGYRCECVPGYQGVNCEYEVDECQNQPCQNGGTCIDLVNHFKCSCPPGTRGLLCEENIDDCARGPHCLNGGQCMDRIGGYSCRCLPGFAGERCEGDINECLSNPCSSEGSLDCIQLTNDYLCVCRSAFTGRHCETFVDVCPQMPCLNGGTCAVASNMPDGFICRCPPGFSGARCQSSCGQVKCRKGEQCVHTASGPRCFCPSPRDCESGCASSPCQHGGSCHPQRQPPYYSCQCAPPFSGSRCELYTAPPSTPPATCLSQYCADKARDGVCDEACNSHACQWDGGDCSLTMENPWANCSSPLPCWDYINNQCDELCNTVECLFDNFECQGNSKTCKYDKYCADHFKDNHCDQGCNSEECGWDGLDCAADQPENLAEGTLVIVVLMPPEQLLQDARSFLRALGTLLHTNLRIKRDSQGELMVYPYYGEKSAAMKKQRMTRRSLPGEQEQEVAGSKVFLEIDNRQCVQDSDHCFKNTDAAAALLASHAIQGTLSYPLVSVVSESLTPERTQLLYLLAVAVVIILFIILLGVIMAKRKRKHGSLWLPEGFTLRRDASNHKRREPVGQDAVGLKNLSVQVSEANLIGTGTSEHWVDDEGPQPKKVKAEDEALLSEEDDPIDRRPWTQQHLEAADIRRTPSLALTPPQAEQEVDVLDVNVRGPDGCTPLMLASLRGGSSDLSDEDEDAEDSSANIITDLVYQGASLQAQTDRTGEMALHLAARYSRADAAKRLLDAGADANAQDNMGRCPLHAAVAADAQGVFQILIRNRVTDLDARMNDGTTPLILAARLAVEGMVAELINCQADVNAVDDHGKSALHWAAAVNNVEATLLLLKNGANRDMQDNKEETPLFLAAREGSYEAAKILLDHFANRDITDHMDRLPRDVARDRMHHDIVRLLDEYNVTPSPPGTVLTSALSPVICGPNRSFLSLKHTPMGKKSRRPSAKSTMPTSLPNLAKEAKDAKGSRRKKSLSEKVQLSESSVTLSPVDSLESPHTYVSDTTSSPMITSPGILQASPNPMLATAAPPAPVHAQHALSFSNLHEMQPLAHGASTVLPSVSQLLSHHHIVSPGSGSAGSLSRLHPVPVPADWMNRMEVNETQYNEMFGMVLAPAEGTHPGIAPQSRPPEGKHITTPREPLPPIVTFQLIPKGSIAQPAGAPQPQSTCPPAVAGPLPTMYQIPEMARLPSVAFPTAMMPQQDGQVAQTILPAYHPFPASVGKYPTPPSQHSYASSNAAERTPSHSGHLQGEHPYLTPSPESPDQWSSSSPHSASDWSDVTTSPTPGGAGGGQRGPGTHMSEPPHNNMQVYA
Chain of Pro-neuregulin-1, membrane-bound isoform (Homo sapiens) (Q02297 whole entry, looked up, the tested form may be a part, canonical isoform): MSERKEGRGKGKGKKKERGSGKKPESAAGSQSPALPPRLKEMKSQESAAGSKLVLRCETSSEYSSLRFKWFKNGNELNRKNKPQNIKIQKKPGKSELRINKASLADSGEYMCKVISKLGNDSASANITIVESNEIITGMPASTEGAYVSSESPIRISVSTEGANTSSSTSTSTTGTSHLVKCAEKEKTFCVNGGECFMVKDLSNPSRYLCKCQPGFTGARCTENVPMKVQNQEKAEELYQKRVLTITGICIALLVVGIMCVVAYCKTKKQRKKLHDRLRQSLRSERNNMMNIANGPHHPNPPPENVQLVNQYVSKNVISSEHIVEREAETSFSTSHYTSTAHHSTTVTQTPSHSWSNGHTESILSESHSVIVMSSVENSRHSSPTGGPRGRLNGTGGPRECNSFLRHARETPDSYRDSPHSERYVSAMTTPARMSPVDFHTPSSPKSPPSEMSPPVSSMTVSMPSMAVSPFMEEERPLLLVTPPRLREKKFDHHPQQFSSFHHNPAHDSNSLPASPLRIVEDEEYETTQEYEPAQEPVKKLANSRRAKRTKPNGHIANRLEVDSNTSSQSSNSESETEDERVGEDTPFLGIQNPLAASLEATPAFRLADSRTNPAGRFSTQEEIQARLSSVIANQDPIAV

For the compound `CC(=O)n1cc(C(O)C2C=CC3C(=O)N(c4ccccc4)C(=O)C3N2Nc2ccc([N+](=O)[O-])cc2)c2ccccc21` (stereo not given), the composite z-score in [1] is 0.889; in assay [2], 1.44; in assay [3], -0.0605; in [4] it was -0.0938; in [5], 1.24; in assay [6] it was 1.23. The composite z-score was 1.22 in assay [7]; 1.02 in assay [9]; 0.0274 in [10]; 1.45 in [11]; 3.28 in [15]; 0.534 in assay [17]. Besides, the results for the composite z-score in assay [18], in assay [19] and in assay [20] were -0.386, 1.06 and -0.0355, respectively. The z-score in assay [8] was -0.438 (inactive); in assay [12], -0.701 (inactive); in assay [13], 0.451 (inactive); in assay [14], 2.05 (inactive); in assay [16], -0.567 (inactive).
As to `COc1cc2c(cc1O)C(c1cccs1)N(C)CC2` (stereo not given), the composite z-score in assay [1] is -0.101; in [2], -0.493; in assay [3], -0.201; in assay [4], -0.143; in [5] it was -0.521; in assay [6], -0.714. Further, the composite z-score in assay [7] was -0.31; in assay [9], -0.166; in assay [10] it was -0.0994; in assay [11], -0.414; in assay [15], -0.849; in assay [17], -0.0943. In addition, the composite z-score is -0.428 in assay [18], -0.0102 in assay [19] and -0.151 in [20]. The z-score was 0.52 (inactive) in [8]; 0.213 (inactive) in assay [12]; 1.07 (inactive) in assay [13]; -2.13 (inactive) in assay [14]; 0.841 (inactive) in assay [16].
In the case of `CC(C)NC(=O)[C@@H]1c2ccccc2C(=O)N(C2Cc3ccccc3C2)[C@H]1c1ccc(CO)cc1`, the composite z-score in assay [1] was 0.351; in [2] it was 0.329; in assay [3], -0.0234; in assay [4], 0.0799; in assay [5], 0.526; in assay [6] it was 0.634. Besides, the composite z-score was 0.998 in [7]; 0.148 in assay [9]; -0.131 in assay [10]; 1.03 in assay [11]; 2.33 in [15]; -0.0491 in [17]. Moreover, the composite z-score in assay [18] was 0.0941; in [19] it was 0.436; in [20] it was -0.126. The z-score in [8] was -0.943 (inactive); in assay [12] it was -0.14 (inactive); in assay [13] it was -0.0232 (inactive); in assay [14], -0.377 (inactive); in assay [16] it was 1.28 (inactive).
As for `NC(=O)NCC#Cc1ccc2c(c1)[C@]1(C(=O)N2)[C@H](c2ccc(O)cc2)N2[C@H](c3ccccc3)[C@H](c3ccccc3)OC(=O)[C@H]2[C@@H]1C(=O)O`, the composite z-score in assay [1] is 0.741; in [2], -0.935; in assay [3] it was -0.176; in [4], -0.225; in assay [5] it was -0.897; in [6] it was 1.08. Also, the composite z-score was -0.224 in assay [7]; -0.0113 in [9]; -0.457 in [10]; -0.019 in assay [11]; 0.966 in assay [15]; -0.255 in [17]. The composite z-score in [18] was -0.581; in [19], -0.156; in [20] it was -0.191. In addition, the z-score was 0.473 (inactive) in [8]; 0.801 (inactive) in assay [12]; -0.0898 (inactive) in assay [13]; 0.607 (inactive) in [14]; -0.504 (inactive) in assay [16].
For the compound `OCCCC1=CC(c2cccs2)N(Cc2cc3c(cc2Br)OCO3)CC1` (stereo not given), the composite z-score in assay [1] was 0.235; in [2], 0.457; in [3] it was -0.124; in assay [4] it was -0.0316; in assay [5], -0.242; in [6] it was 0.775. Besides, the composite z-score in [7] is 1.04; in assay [9], -0.0026; in assay [10], -0.206; in [11], 0.591; in assay [15], 1.17; in [17] it was 0. Besides, the figures for the composite z-score in [18], in assay [19] and in assay [20] were 0.915, 0.208 and -0.0304, respectively. Besides, the z-score in [8] was -1.86 (inactive); in [12] it was -0.678 (inactive); in [13], -1.05 (inactive); in [14] it was -0.274 (inactive); in assay [16] it was -0.414 (inactive).
